# Reference: publication PMC7862700, “An all-to-all approach to the identification of sequence-specific readers for epigenetic DNA modifications on cytosine”
# Legend:
# Assay in all cases: DAPPL (digital affinity profiling via proximity ligation, sequencing); 10 mM Tris-HCl pH 7.5, 50 mM NaCl, 1 mM DTT, 4% glycerol, room temperature, 30 min; GST-TFs on glutathione beads, 16-mer random dsDNA library, 0.1% formaldehyde crosslink after washing; high values mean tight binding
# FEV = biological target: T1, FEV (Homo sapiens, UniProt Q99581 1-238); settings: protein: recombinant; tags: N-terminal GST; dsDNA, one strand shown
# T1 sequence: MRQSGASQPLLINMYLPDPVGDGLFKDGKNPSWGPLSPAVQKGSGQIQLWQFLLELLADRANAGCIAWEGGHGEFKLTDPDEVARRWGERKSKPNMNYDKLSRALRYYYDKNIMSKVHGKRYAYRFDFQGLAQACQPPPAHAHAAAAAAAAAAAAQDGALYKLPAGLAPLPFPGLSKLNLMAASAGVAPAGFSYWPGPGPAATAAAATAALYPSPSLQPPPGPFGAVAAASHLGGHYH
# Method in brief: (§1)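 Human transcription factors were made in yeast as GST fusions, captured on glutathione beads and barcoded with DNA. With a tag-only sample included, the pool was incubated with 200 nmole of a random double-stranded 16-mer DNA library in Tris/NaCl/DTT/glycerol buffer at room temperature for 30 min, then crosslinked with 0.1% formaldehyde after washing, ligated by proximity, amplified and sequenced. For binding signal, each hexamer's read frequency for a factor is divided by its frequency for the tag-only sample.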
# ETV5 = ETV5 (Homo sapiens, UniProt P41161 1-510); settings: protein: recombinant; tags: N-terminal GST; dsDNA, one strand shown
# Sequence of ETV5 (P41161 whole entry): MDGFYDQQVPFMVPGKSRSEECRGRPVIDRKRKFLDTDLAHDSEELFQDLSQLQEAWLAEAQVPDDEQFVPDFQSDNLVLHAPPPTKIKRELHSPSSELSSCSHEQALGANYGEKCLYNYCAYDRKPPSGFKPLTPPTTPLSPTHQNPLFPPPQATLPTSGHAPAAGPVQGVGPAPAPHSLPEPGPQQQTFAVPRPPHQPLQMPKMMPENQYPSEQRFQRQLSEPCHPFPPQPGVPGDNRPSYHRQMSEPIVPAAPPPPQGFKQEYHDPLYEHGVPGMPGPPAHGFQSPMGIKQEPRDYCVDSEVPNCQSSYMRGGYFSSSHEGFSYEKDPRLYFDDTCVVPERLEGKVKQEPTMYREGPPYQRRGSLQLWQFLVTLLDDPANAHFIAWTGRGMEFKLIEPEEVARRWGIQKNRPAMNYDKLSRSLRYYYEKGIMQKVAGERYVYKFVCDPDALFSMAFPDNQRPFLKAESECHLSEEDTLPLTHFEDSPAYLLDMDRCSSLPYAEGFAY
# Method in brief: as §1
# HSF1 = HSF1 (Homo sapiens, UniProt Q00613 1-529); settings: protein: recombinant; tags: N-terminal GST; chain copies: 3; dsDNA, one strand shown
# Sequence of HSF1 (Q00613 whole entry): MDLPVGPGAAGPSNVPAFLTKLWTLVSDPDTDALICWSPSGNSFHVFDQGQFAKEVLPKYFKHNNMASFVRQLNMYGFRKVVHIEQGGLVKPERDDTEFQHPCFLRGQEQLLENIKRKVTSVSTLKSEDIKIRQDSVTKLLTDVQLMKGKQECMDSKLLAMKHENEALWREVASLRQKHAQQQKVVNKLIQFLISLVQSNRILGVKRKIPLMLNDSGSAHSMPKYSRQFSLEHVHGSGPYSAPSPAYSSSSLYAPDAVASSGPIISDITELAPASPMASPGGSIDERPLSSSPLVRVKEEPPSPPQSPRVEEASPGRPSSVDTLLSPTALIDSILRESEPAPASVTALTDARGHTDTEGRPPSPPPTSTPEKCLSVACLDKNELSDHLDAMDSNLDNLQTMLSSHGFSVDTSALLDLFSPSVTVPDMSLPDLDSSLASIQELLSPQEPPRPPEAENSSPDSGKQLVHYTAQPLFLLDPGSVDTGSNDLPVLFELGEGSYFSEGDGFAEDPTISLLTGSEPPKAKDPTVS
# Method in brief: as §1
# SPIC = biological target: T2, SPIC (Homo sapiens, UniProt Q8N5J4 1-248); settings: protein: recombinant; tags: N-terminal GST; dsDNA, one strand shown
# T2 sequence: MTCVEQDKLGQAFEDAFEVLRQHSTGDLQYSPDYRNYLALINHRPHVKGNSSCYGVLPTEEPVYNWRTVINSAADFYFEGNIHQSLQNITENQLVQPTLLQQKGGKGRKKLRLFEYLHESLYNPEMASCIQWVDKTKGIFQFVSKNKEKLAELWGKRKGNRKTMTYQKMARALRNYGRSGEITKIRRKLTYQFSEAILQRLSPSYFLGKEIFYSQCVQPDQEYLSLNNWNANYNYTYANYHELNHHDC
# Method in brief: as §1
# ELF4 = ELF4 (Homo sapiens, UniProt Q99607 1-663); settings: protein: recombinant; tags: N-terminal GST; dsDNA, one strand shown
# Sequence of ELF4 (Q99607 whole entry): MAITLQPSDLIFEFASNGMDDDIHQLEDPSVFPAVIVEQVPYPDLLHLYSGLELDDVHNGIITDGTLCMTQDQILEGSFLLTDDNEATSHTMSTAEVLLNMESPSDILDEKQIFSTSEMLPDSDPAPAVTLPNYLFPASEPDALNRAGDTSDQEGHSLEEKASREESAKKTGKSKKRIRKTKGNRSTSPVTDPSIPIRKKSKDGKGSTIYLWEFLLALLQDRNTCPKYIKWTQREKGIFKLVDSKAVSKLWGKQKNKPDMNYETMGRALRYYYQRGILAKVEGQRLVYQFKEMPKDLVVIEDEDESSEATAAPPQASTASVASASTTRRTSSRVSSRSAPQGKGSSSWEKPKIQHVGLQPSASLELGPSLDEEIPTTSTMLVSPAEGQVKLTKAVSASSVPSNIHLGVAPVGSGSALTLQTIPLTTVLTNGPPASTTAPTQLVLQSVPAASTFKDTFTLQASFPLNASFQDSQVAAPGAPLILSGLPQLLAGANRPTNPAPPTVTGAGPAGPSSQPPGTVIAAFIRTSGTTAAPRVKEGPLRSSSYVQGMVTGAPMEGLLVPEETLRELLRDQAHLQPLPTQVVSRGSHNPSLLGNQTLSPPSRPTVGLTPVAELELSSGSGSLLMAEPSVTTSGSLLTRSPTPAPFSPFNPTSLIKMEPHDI
# Method in brief: as §1
# ELK4 = biological target: T3, ELK4 (Homo sapiens, UniProt P28324-2 1-405); settings: protein: recombinant; tags: N-terminal GST; dsDNA, one strand shown
# T3 sequence: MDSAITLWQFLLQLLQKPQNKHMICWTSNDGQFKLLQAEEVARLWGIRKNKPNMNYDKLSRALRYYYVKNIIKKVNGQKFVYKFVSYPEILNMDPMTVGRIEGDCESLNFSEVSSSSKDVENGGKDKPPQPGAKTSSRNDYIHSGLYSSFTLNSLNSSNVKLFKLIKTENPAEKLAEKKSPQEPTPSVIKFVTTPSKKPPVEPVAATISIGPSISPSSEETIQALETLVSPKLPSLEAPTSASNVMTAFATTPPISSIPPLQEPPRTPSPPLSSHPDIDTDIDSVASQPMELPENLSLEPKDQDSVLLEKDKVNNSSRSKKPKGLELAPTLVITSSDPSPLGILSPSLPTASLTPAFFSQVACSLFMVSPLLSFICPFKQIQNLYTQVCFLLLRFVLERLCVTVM
# Method in brief: as §1
# ETV2 = biological target: T4, ETV2 (Homo sapiens, UniProt O00321 1-342); settings: protein: recombinant; tags: N-terminal GST; dsDNA, one strand shown
# T4 sequence: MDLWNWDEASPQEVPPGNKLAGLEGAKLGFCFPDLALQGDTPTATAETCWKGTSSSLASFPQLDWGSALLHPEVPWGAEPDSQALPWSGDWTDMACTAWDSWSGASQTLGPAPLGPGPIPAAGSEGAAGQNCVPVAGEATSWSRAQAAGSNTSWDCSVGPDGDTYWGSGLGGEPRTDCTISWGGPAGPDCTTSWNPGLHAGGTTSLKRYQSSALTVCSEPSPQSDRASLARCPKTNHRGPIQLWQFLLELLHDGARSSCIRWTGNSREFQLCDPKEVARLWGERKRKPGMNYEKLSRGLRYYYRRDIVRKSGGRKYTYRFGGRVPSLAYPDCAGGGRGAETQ
# Method in brief: as §1
# ELF3 = biological target: T5, ELF3 (Homo sapiens, UniProt P78545 1-371); settings: protein: recombinant; tags: N-terminal GST; dsDNA, one strand shown
# T5 sequence: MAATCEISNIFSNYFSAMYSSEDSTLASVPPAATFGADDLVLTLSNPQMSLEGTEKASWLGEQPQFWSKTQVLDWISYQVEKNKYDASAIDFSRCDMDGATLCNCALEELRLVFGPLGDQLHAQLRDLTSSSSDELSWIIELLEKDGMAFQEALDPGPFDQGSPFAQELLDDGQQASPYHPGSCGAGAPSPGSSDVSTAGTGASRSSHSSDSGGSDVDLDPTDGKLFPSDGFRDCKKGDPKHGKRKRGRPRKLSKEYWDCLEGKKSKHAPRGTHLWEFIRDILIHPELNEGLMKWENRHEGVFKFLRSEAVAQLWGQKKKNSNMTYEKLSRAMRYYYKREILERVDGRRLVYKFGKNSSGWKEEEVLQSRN
# Method in brief: as §1
# CRX = CRX (Homo sapiens, UniProt O43186 1-299); settings: protein: recombinant; tags: N-terminal GST; dsDNA, one strand shown
# Sequence of CRX (O43186 whole entry): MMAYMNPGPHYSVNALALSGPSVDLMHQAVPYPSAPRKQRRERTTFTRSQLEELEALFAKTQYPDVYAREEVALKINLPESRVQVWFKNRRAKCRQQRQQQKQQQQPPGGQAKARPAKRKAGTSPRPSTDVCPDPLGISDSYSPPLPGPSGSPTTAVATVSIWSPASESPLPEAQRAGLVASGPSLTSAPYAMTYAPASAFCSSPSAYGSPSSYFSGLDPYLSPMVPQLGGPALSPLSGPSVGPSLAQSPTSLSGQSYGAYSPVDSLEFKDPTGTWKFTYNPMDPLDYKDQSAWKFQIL
# Method in brief: as §1
# ETV1 = ETV1 (Homo sapiens, UniProt P50549 1-477); settings: protein: recombinant; tags: N-terminal GST; dsDNA, one strand shown
# Sequence of ETV1 (P50549 whole entry): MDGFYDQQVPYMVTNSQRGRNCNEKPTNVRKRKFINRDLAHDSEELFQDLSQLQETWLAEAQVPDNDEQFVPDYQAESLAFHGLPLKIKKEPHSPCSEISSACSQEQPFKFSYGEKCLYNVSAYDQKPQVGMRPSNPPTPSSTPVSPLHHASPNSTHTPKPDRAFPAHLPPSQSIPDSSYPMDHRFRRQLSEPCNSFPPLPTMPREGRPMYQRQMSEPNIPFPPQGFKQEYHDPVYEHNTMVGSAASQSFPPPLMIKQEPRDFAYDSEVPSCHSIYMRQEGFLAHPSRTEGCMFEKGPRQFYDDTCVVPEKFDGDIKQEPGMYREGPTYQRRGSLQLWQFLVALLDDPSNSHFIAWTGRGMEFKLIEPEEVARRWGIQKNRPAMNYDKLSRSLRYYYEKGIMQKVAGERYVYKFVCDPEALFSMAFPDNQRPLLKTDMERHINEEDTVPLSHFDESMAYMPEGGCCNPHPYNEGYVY
# Method in brief: as §1
# ERF = biological target: T6, ERF (Homo sapiens, UniProt P50548 1-548); settings: protein: recombinant; tags: N-terminal GST; dsDNA, one strand shown
# T6 sequence: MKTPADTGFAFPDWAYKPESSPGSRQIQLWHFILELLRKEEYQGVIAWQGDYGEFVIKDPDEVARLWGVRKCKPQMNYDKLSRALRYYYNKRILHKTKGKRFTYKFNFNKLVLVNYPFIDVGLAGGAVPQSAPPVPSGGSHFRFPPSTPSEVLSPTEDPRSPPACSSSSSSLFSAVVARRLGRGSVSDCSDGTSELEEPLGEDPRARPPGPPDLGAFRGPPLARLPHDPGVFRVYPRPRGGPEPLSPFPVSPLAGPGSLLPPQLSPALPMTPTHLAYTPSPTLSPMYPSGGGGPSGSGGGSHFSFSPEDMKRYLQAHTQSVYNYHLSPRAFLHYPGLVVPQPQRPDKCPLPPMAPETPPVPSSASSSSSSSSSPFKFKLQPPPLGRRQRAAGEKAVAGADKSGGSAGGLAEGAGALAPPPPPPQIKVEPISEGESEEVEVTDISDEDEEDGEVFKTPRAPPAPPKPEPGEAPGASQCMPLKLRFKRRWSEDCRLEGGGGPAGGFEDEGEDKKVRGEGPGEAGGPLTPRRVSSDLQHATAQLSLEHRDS
# Method in brief: as §1
# ETV3L = biological target: T7, ETV3L (Homo sapiens, UniProt Q6ZN32 1-361); settings: protein: recombinant; tags: N-terminal GST; dsDNA, one strand shown
# T7 sequence: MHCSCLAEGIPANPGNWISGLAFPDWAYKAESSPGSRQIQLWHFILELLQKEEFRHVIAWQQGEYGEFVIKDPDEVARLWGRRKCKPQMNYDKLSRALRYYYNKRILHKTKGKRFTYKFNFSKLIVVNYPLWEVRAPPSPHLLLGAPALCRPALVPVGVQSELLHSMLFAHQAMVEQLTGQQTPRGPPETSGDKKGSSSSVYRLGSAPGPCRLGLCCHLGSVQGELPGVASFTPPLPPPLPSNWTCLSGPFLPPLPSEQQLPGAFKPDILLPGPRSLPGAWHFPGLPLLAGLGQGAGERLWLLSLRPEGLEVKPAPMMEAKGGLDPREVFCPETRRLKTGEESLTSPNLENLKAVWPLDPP
# Method in brief: as §1
# ETS2 = biological target: T8, ETS2 (Homo sapiens, UniProt P15036 1-469); settings: protein: recombinant; tags: N-terminal GST; dsDNA, one strand shown
# T8 sequence: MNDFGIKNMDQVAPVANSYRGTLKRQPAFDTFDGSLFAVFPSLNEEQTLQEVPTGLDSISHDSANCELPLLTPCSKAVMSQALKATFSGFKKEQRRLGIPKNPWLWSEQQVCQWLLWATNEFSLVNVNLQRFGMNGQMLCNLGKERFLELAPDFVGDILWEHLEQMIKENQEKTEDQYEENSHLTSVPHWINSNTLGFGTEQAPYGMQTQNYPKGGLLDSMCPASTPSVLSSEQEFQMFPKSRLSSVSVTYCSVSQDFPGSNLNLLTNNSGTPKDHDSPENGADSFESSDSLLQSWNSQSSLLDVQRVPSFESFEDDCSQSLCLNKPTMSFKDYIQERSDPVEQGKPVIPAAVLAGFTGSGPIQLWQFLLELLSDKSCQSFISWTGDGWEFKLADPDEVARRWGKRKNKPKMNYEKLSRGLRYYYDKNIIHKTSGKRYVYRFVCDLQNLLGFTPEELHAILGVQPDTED
# Method in brief: as §1
# SPDEF = biological target: T9, SPDEF (Homo sapiens, UniProt O95238 1-335); settings: protein: recombinant; tags: N-terminal GST; dsDNA, one strand shown
# T9 sequence: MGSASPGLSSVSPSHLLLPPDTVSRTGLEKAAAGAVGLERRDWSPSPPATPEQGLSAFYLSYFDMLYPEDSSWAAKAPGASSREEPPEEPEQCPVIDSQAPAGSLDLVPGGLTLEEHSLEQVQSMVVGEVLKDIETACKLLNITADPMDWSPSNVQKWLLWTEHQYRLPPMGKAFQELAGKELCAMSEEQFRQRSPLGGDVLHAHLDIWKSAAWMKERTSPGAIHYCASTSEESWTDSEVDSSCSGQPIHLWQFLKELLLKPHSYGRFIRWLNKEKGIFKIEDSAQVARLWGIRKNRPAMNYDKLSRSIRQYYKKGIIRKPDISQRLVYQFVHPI
# Method in brief: as §1
# ETV7 = biological target: T10, ETV7 (Homo sapiens, UniProt Q9Y603 1-341); settings: protein: recombinant; tags: N-terminal GST; dsDNA, one strand shown
# T10 sequence: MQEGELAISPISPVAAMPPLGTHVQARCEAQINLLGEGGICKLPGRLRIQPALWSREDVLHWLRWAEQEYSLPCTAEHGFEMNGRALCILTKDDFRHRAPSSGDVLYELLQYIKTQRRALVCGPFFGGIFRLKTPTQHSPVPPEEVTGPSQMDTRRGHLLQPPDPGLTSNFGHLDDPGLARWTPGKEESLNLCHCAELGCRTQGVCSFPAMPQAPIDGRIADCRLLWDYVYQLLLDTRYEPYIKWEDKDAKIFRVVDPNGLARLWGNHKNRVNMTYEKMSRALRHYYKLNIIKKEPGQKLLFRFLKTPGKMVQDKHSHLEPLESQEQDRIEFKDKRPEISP
# Method in brief: as §1
# ELF5 = biological target: T11, ELF5 (Homo sapiens, UniProt Q9UKW6-2 1-255); settings: protein: recombinant; tags: N-terminal GST; dsDNA, one strand shown
# T11 sequence: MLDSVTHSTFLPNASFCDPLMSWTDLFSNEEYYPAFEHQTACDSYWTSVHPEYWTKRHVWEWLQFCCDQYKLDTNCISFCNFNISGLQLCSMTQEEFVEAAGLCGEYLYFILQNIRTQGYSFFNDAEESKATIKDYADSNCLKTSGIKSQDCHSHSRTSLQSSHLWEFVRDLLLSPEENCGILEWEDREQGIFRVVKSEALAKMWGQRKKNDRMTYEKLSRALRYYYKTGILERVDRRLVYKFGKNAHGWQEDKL
# Method in brief: as §1
# ETV3 = biological target: T12, ETV3 (Homo sapiens, UniProt P41162-2 1-143); settings: protein: recombinant; tags: N-terminal GST; dsDNA, one strand shown
# T12 sequence: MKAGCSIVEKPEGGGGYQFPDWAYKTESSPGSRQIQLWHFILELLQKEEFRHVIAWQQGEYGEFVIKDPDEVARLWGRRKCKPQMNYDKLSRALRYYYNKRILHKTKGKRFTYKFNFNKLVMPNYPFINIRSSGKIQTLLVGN
# Method in brief: as §1
# ETV6 = ETV6 (Homo sapiens, UniProt P41212 1-452); settings: protein: recombinant; tags: N-terminal GST; dsDNA, one strand shown
# Sequence of ETV6 (P41212 whole entry): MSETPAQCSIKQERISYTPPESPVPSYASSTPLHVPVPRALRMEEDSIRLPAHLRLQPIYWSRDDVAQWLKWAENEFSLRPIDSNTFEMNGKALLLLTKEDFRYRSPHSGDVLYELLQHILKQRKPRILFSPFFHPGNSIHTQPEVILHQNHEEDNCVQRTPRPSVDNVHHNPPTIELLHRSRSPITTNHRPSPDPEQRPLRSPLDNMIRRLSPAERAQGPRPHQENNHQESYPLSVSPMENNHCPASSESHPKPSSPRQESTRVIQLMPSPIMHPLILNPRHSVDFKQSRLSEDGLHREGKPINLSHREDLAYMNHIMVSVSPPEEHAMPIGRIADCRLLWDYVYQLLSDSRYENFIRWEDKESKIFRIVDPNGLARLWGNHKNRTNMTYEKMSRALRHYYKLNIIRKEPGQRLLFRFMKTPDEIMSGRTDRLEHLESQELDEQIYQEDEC
# Method in brief: as §1
sequence,measurement,setting,value
TTCCAT,binding signal,FEV,"1.18 fold enrichment (6-mer frequency, TF over GST control)"
same,binding signal,ETV5,"1.36 fold enrichment (6-mer frequency, TF over GST control)"
same,binding signal,HSF1,"1.74 fold enrichment (6-mer frequency, TF over GST control)"
same,binding signal,SPIC,"1.19 fold enrichment (6-mer frequency, TF over GST control)"
same,binding signal,ELF4,"1.27 fold enrichment (6-mer frequency, TF over GST control)"
same,binding signal,ELK4,"1.42 fold enrichment (6-mer frequency, TF over GST control)"
same,binding signal,ETV2,"1.23 fold enrichment (6-mer frequency, TF over GST control)"
same,binding signal,ELF3,"1.2 fold enrichment (6-mer frequency, TF over GST control)"
same,binding signal,CRX,"1.43 fold enrichment (6-mer frequency, TF over GST control)"
same,binding signal,ETV1,"1.25 fold enrichment (6-mer frequency, TF over GST control)"
same,binding signal,ERF,"1.24 fold enrichment (6-mer frequency, TF over GST control)"
same,binding signal,ETV3L,"1.29 fold enrichment (6-mer frequency, TF over GST control)"
same,binding signal,ETS2,"1.25 fold enrichment (6-mer frequency, TF over GST control)"
same,binding signal,SPDEF,"1.2 fold enrichment (6-mer frequency, TF over GST control)"
same,binding signal,ETV7,"1.27 fold enrichment (6-mer frequency, TF over GST control)"
same,binding signal,ELF5,"1.26 fold enrichment (6-mer frequency, TF over GST control)"
same,binding signal,ETV3,"1.32 fold enrichment (6-mer frequency, TF over GST control)"
same,binding signal,ETV6,"1.4 fold enrichment (6-mer frequency, TF over GST control)"
